Laboratory results as given in PubChem BioAssay (NCI).
Several values for one entry are separate records, joined by “and”; a condition that tells them apart may be missing. Identical values can stand only once. The panel holds about 83,000 compounds, 20% with a hit somewhere; the sample as a whole holds those more often.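 The endpoint reported here, percent growth, reads 100 for growth as untreated, 0 for no net growth and -100 for all cells dead.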 A number with no mark means an inactive call. Activity calls are given as the source filed them.

What follows are compounds tested on EKVX NSCLC (assay: NCI-60 one-dose screen, 48 h (100 = growth as untreated, 0 = no growth, -100 = all killed)). Settings: 1 µM.
Description: Growth inhibition of the EKVX human Non-Small Cell Lung tumor cell line is measured as a screen for anti-cancer activity. Cells are grown in 96 well plates and exposed to the test compound for 48 hours. Compounds are tested at a single concentration, which is 10^-5 M for most compounds. The reported endpoint is percent growth (GI% or GIPRCNT), where numbers from 0 - 100% represent growth inhibition, and numbers from -100% - 0 represent cell death. For example, a value of 40 represents 60% growth inhibition. A value of 0 means no net growth occurred over the course of the experiment. A value of -40 indicates 40% of cells at the beginning of the experiment died by the end of the experiment. A value of -100 means all cells are dead at the end of the experiment.
NCI-60 Human Tumor Cell Lines Screen was performed using the standard one-dose NCI protocol, which is described in more detail at https://dtp.cancer.gov/discovery_development/nci-60/default.htm.
Compounds with GIPRCNT values below 10 were considered active. Activity score was based on GIPRCNT using the following formula: […]
Score is 0 for GIPRCNT values of 100 or above, 50 for GIPRCNT values of 0, and 100 for GIPRCNT values of -100.
Compound `CC/C(=C(\c1ccc(O)cc1)c1ccc(OCCN(C)C(=O)COCCNC(=O)Cc2ccc3c(c2)CN([C@@H]2CCC(=O)NC2=O)C3=O)cc1)c1ccccc1` has a growth of 103%.
In the case of `CC/C(=C(/c1ccc(O)cc1)c1ccc(OCCN(C)C(=O)COCCOCCNC(=O)c2ccc3c(c2)CN([C@@H]2CCC(=O)NC2=O)C3=O)cc1)c1ccccc1`, the growth is reported as 99.1%.

Same assay, conditions: 10 µM
`CC/C(=C(\c1ccc(O)cc1)c1ccc(OCCN(C)C(=O)COCCNC(=O)Cc2ccc3c(c2)CN([C@@H]2CCC(=O)NC2=O)C3=O)cc1)c1ccccc1` showed a growth of 92.1%.
`CC/C(=C(/c1ccc(O)cc1)c1ccc(OCCN(C)C(=O)COCCOCCNC(=O)c2ccc3c(c2)CN([C@@H]2CCC(=O)NC2=O)C3=O)cc1)c1ccccc1` gave a growth of 93.4%.

Same assay, conditions: 10 µM unless noted
In the case of `COc1ccc2c(c1)c(-c1cc(N)n3nc(-c4c[nH]c5ccccc45)cc3n1)cn2C`, the growth is reported as -79.6% (active).
`Nc1nn2c(-c3cc4ccccc4oc3=O)ccnc2c1N=Nc1ccccc1` showed a growth of 66.9%.
Compound `CCC(=O)c1c2c(c3ccc4c5ccccc5ccc4n13)C(=O)c1ccccc1C2=O` has a growth of 71.2%.
In the case of `Cn1cc(-c2cc(N)n3nc(-c4c[nH]c5ccccc45)cc3n2)c2ccccc21`, the growth is reported as -96.1% (active).
Work on `Nc1nnc(CS(=O)(=O)c2ccccc2)s1` yielded a growth of 103%.
`O=S(=O)(c1nc(-c2ccc(Br)cc2)oc1-c1ccc(Cl)cc1)N1CCCC(O)C1` (stereo not given) was tested, and the growth was 50%.
With `COc1ccc2[nH]cc(-c3cc4nc(-c5cn(C)c6ncc(Br)cc56)cc(N)n4n3)c2c1` the growth was -82.7% (active).
Work on `COc1cc(/C=C/C(=O)c2ccc(S(=O)(=O)NCCNc3nc(N(C)C)nc(N4CCOCC4)n3)cc2)cc(OC)c1OC` yielded a growth of 36.3%.
For `Cc1ccc(O)cc1Nc1nc(SCCN2CCOCC2)nc2c1cnn2CC(Cl)c1ccc(Br)cc1` (stereo not given), the growth was 21%.
With `COc1ccc2[nH]c(O)c(N=NC(=O)c3ccc4nc(-c5ccc(Cl)cc5)[nH]c4c3)c2c1` the growth was 90.1%.
Work on `O=C(CSc1nc2sc3c(c2c(=O)n1-c1ccc(Cl)cc1)CCCC3)NNC(=O)c1ccc(Br)cc1` yielded a growth of 60.9%.
With `CC(C)C[C@H](NC(=O)[C@@H]1CCCCCCCCCCC(=O)N[C@@H](CC(=O)N2CCC[C@@H]2C2CCCC2)C(=O)N1)B(O)O` the growth was -39.2% (active).
`Fc1ccc(F)c(CNc2nc(SCCN3CCOCC3)nc3c2cnn3CC(Cl)c2ccc(Br)cc2)c1` (stereo not given) was tested, and the growth was 45.1%.
Compound `COc1cc(NC(=O)CSc2nnc(-c3ccc(-c4nc5ccc(Cl)cc5[nH]4)cc3)o2)cc(OC)c1OC` has a growth of 81.1%.
With `COc1cc(-c2ccc3ncnc(N4CCc5ccc(Cl)cc54)c3c2)cnc1Cl` the growth was 2.35% (active).
For `Cn1cc(-c2cc(N)n3nc(-c4c[nH]c5ccc(Cl)cc45)cc3n2)c2cc(Br)cnc21`, the growth was 0.312% (active).
In the case of `N#CC1=C(c2cccs2)Nc2c(c(-c3ccccc3)nn2-c2ccccc2)C12C(=O)Nc1ccc(Cl)cc12` (stereo not given), the growth is reported as 13.3%.
With `O=C(c1ccc(Cl)cc1)C1[C@H](c2ccccc2Cl)[C@@H](c2ccccc2)NC12C(=O)Nc1ccccc12` (stereo not given in full) the growth was 1.03% (active).
For `CC(C)(C)c1ccc(OCc2nc3ccccc3n2-c2cccc(N)c2)cc1`, the growth was 45.5% and 96.8%.
`Clc1ccc(CNc2nc(SCCN3CCOCC3)nc3c2cnn3CC(Cl)c2ccc(Br)cc2)cc1` (stereo not given) was tested, and the growth was 31.8%.
With `S=C(Nc1ccccc1)Nc1ccc(OCc2nc3ccc(Cl)cc3[nH]2)cc1` the growth was 67.2%.
`COc1ccc2c(c1)C(Sc1ccc(Br)cc1)c1c(nc(N)c(C#N)c1N)O2` (stereo not given) was tested, and the growth was 67%.
For `COc1cc2cc(C(=O)N3C[C@@H](CCl)c4c3cc(OC(=O)N(CCC(=O)N3CCN(C)CC3)C3CCCCC3)c3ccccc43)[nH]c2c(OC)c1OC`, the growth was -78.8% (active).
In the case of `OC1CCC(Cn2c(C(F)(F)F)cc3c(Cl)ncnc32)CC1` (stereo not given), the growth is reported as 65.7%.
Work on `COC(=O)c1c(C(=O)OC)c2c3ccccc3c3ccccc3n2c1C(=O)C(F)(F)F` yielded a growth of 98.2%.
Compound `O=C(NNC(=O)c1ccc(OCc2nc3ccc(Cl)cc3[nH]2)cc1)Nc1ccc(Cl)c(C(F)(F)F)c1` has a growth of 69.6%.
`COc1cc(C2CC(c3ccc(Cl)cc3)=Nc3c(N)nc(N)nc3N2)ccc1Oc1nc(Nc2ccc(F)cc2)nc(N(C)C)n1` (stereo not given) was tested, and the growth was 49.6%.
In the case of `N#Cc1c(-c2ccc(F)cc2)nc(SCc2ccc(F)cc2)nc1N1CCNCC1`, the growth is reported as 1.29% (active).
In the case of `COc1ccc(NC2=C(I)C(=O)C(C)=C(C)C2=O)cc1`, the growth is reported as 25%.
`CN1CCN(c2ccc3c4c(cccc24)C(=O)N(c2cccc(-c4nn(-c5ccccc5)cc4-c4nc5ccccc5s4)c2)C3=O)CC1` was tested, and the growth was 107%.
In the case of `C[C@@H]1CN(c2ccc3ncc(C#Cc4cncc(C(=O)Nc5ccc(CN6CCN(C)CC6)c(C(F)(F)F)c5)c4)n3n2)C[C@@H](C)O1`, the growth is reported as -96% (active).
In the case of `O=C1CCC(N2C(=O)c3cccc(NCCCCCC(=O)N4CCN(c5ccc6nc7c(nc6c5C(F)(F)F)C(=O)c5ncccc5C7=O)CC4)c3C2=O)C(=O)N1` (stereo not given), the growth is reported as -59.6% (active).
For `Fc1ccc(Nc2nnc(-c3c[nH]c4ccccc34)o2)cc1`, the growth was 56.5%.
With `CCOC(=O)/C(F)=C/C1CC1C(c1ccccc1)c1ccccc1` (stereo not given) the growth was 86.5%.
In the case of `COC(=O)c1c(C(=O)OC)c2c3ccccc3c3ccccc3n2c1C(=O)C(C)(C)C`, the growth is reported as 96.2%.
`O=C(c1ccc(O)cc1)C1[C@H](c2ccc(Cl)cc2)[C@@H](c2ccccc2)NC12C(=O)Nc1ccccc12` (stereo not given in full) was tested, and the growth was 8.32% (active).
